Bioassay records (PubChem BioAssay)
CHX counter = affects cycloheximide protein synthesis inhibition readout, counter-screen; cell reporter, cycloheximide protein synthesis inhibition counterscreen; max response, %; hit rate 12% among 300,000; AID 2314; in the data active = max response mostly above about 13%, no sharp cut-off; inactive = mostly below about 14%; also: read at 38.3 µM for the half of the compounds with a filed dose
MARV entry inh = inhibitors of Marburg virus binding or cell entry | Marburg virus pseudotyped entry inhibition, cell reporter | AID 540276 | Potency, µM (titrated, usually from 37.8 µM), actives largely listed as inhibitors | hit rate 1.8% among 300,000; calls by dose curve; tested in HEK293 cells
Shiga toxin inh = inhibitors of Shiga toxin in Vero cells; Vero cells, Shiga toxin protein synthesis inhibition reporter; inhibition, % at 38.7 µM; hit rate 9.2% among 290,000; AID 2315; in the data active = inhibition mostly above about 28%, no sharp cut-off; inactive = mostly below about 43%
Vaccinia mCherry = vaccinia inhibition (mCherry reporter); Potency, µM (top dose mostly 36.5 µM), most hits filed as inhibitors; hit rate 0.63% among 310,000; Vaccinia virus mCherry reporter infection, fluorescence; calls by dose curve; tested in A549 cells; also: nearly all actives have a fitted effect of over 35% in size
Lassa entry inh = Lassa virus entry inhibition; Lassa virus pseudotype entry inhibition, cell reporter; AID 540256; Potency, µM (doses to about 37.9 µM), usual class: inhibitors; hit rate 1.2% among 300,000; calls by dose curve; tested in HEK293 cells; also: nearly all actives have a fitted effect of over 50% in size
Vaccinia Venus = vaccinia inhibition (Venus reporter); Vaccinia virus Venus reporter expression, fluorescence; Potency, µM (series often up to 36.5 µM), actives largely listed as inhibitors; hit rate 0.46% among 330,000; AID 720580; calls by dose curve; tested in A549 cells; also: nearly all actives have a fitted effect of over 30% in size
Large screens that a line does not name were inactive. Many of the other results were omitted from the sample, so hits are more common in it than they were.

O=C(COc1ccc2ccccc2c1Br)NC(=S)Nc1cccc(CO)c1	CHX counter 51, MARV entry inh inconclusive, Shiga toxin inh 22, Lassa entry inh inconclusive
Cc1ccc(C(=O)N2CCn3c(C)ccc3C2C)cc1 (configuration not stated)	none
COc1cccc(-c2noc(N)c2C#N)c1	CHX counter 17 (no result: Vaccinia mCherry, Vaccinia Venus)
Nc1c(C(=O)c2ccccc2)oc2ccc(Br)cc12	CHX counter 28, Shiga toxin inh 83 (no result: Vaccinia mCherry, Vaccinia Venus)
COc1cccc2cc(C(C)N(CCCN3CCOCC3)C(=S)Nc3cccc(C)c3)oc12 (configuration not stated)	MARV entry inh 10µM, Lassa entry inh inconclusive
COc1cc(/C=C/c2nc3ccccc3s2)cc(OC)c1O	CHX counter 41, Shiga toxin inh 78, Lassa entry inh inconclusive
Cc1ccccc1-n1ncc(C(C)NC(=O)c2ccccc2)c1C (configuration not stated)	CHX counter 35 (no result: MARV entry inh, Vaccinia mCherry, Lassa entry inh, Vaccinia Venus)
CCCCNc1cccc2c1S(=O)(=O)N[C@@H](Cc1ccccc1)CO2	none (no result: CHX counter, MARV entry inh, Shiga toxin inh, Vaccinia mCherry, Vaccinia Venus)
Cc1nc(-c2ccccc2)sc1C1(C)CC(c2c(Cl)cccc2Cl)=NO1 (configuration not stated)	CHX counter 20, Shiga toxin inh 53 (no result: MARV entry inh, Lassa entry inh)
COc1ccc(/C=C2\SC(N3CCCCC3)=NC2=O)cc1OC	none
Cc1ccccc1OCC(=O)Nc1ccc2c(c1)C(=O)c1ccccc1C2=O	CHX counter 23, MARV entry inh inconclusive, Shiga toxin inh 38 (no result: Vaccinia mCherry, Vaccinia Venus)
O=C(CSc1nc2ccccc2c(=O)n1-c1ccc(F)cc1F)Nc1ccc2c(c1)CCC2	CHX counter 59.0, MARV entry inh inconclusive, Shiga toxin inh 80.2, Lassa entry inh inconclusive (no result: Vaccinia mCherry, Vaccinia Venus)
Cn1c(=O)n(CCc2ccccc2)c2ccccc21	CHX counter 18.0 (no result: Shiga toxin inh)
CC12CCC(=O)N1C(C(=O)NNC(=O)c1ccc(Br)cc1)CS2 (configuration not stated)	none (no result: CHX counter, Shiga toxin inh)
O=C(NCC1CCCO1)c1ccc(N2CCCCC2)nc1 (configuration not stated)	CHX counter 28, Shiga toxin inh 40
O=[N+]([O-])c1cccc(-c2ccc(SCc3ccccn3)nn2)c1	CHX counter 37, Shiga toxin inh 56
Cc1cc(C)cc(NC(=O)CSc2nc(-c3ccccc3)c3cc(F)ccc3n2)c1	none (no result: CHX counter, Shiga toxin inh)
Cc1cc(=O)[nH]c(N/N=C/c2ccc(-c3ccc(F)cc3)o2)n1	none
Cc1cccc2cc(CN(C(=O)c3ccc(C(F)(F)F)cc3)C3CC3)c(N3CCC(O)CC3)nc12	none (no result: CHX counter, MARV entry inh, Shiga toxin inh, Lassa entry inh)
COC(=O)c1c(NC(C)=O)sc(C(=O)Nc2ccccc2F)c1C	none
CC(C)(C)c1ccc(-c2nnc3sc(-c4ccncc4)nn23)cc1	CHX counter 14, Lassa entry inh inconclusive (no result: Vaccinia mCherry, Vaccinia Venus)
COc1ccc(C(=O)Nc2cnc3ccccn3c2=O)cc1	CHX counter 45.7, Shiga toxin inh 96.9 (no result: MARV entry inh)
CC(=O)OCC(=O)N1N=C(c2ccc3ccccc3c2)CC1c1ccccc1 (configuration not stated)	CHX counter 33.1
O=C(Nc1ccc2c(c1)OCO2)c1ccc(Cl)nc1	none
Cc1ccc(C)c(NC(=O)c2ccc3c(O)c(S(=O)(=O)c4ccc(Cl)cc4)c(=O)[nH]c3c2)c1	none (no result: CHX counter, MARV entry inh, Shiga toxin inh)
N#Cc1ccccc1NC(=O)CSc1nnc(-c2ccccc2)n1-c1ccccc1	MARV entry inh inconclusive, Lassa entry inh inconclusive
CC(O)C(=O)N/N=C/c1cccc(Cl)c1Cl (configuration not stated)	CHX counter 20 (no result: Vaccinia mCherry, Vaccinia Venus)
CCOc1ccccc1NC(=O)C(=O)c1cc(C)n(-c2ccc(F)cc2)c1C	none (no result: CHX counter, Shiga toxin inh)
CC1CCN(S(=O)(=O)c2ccc3c(c2)CCN3C(=O)Nc2cccc(Br)c2)CC1	none (no result: CHX counter, Shiga toxin inh, Lassa entry inh)
Cn1cccc1C(=O)OCC(=O)Nc1ccc2c(c1)OCO2	CHX counter 33, Shiga toxin inh 64
O=C(O)C1=C[C@H](c2ccc3c(c2)OCO3)C[C@H](OCc2ccc(CO)cc2)O1	none (no result: CHX counter, MARV entry inh, Shiga toxin inh, Lassa entry inh)
CC(=O)c1ccc(F)c(-c2cc(C)cc3c2OC(CNC(=O)c2cccnc2)C3)c1 (configuration not stated)	none (no result: CHX counter, MARV entry inh, Shiga toxin inh, Lassa entry inh)
OCC(O)C(O)[C@H](O[C@H]1OC(CO)C(O)C(O)C1O)[C@H](O)CO (some centres not stated)	none (no result: CHX counter, MARV entry inh, Shiga toxin inh, Lassa entry inh)
Cc1ccc(-c2nnc(Nc3ccc(OCC(N)=O)cc3)c3ccccc23)cc1S(=O)(=O)N(C)C	none (no result: CHX counter, MARV entry inh, Shiga toxin inh)
COc1ccc(Nc2nc(N)nc(CSC(=S)N3CCN(C)CC3)n2)cc1	CHX counter 17 (no result: MARV entry inh, Lassa entry inh)
Nn1c(COc2cccc(Cl)c2)nc2ccccc2c1=O	CHX counter 38, Shiga toxin inh 75
CCSc1ccccc1C(=O)N1CCN(c2nc3ccccc3s2)CC1	none (no result: CHX counter, MARV entry inh, Shiga toxin inh)
COC(=O)c1c(NC(C)=O)sc(C(=O)Nc2ccccc2)c1C	none
Cc1ccc(CNC(=O)CCCn2c(=O)[nH]c3ccc(Br)cc3c2=O)cc1	none (no result: CHX counter, Shiga toxin inh)
